Results on 14 compounds are retold here after PubChem BioAssay (NCI).

Compounds without any hit were thinned out: in the full panel of roughly 83,000, 20% have a hit.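 Results are percent growth after 48 hours of single-concentration exposure. 100 means growth as in untreated cells, lower positive values show inhibition; negative values down to -100 show cell death.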 Values without a mark were called inactive. The source made the active and inactive calls. How the source made its calls: active means growth percent below 10; inactive means the rest.

Common to all, as to test: NCI-60 one-dose screen, 48 h (100 = growth as untreated, 0 = no growth, -100 = all killed)
Common to all, as to conditions: 10 µM unless noted

For test [1], the system named is SR leukemia.
Test [2] relates to RPMI-8226 leukemia.
Test [3] has as its system OVCAR-8 ovarian.
Test [4] concerns OVCAR-5 ovarian.
In test [5] the test system is SK-OV-3 ovarian.
The test system of test [6] is IGROV1 ovarian.
The test system of test [7] is OVCAR-3 ovarian.
Test [8] concerns HS 578T breast.
For test [9], the system named is NCI/ADR-RES ovarian.
Test [10] concerns OVCAR-4 ovarian.

Consider `O=S(=O)(NCCNc1nccc(-c2c(-c3cccc(O)c3)nc3occn23)n1)c1ccc(C(F)(F)F)cc1`, for which the growth in test [1] was 110%; in test [2], 105%; in test [3], 102%; in test [4], 138%; in [5], 95.8%; in test [6], 73.8%. The growth in test [7] is 113%; in test [8], 100%; in test [9] it was 105%.
Take `CCCCCCCCCCCCCCCC[N+]1(C)CCN(SN2CC[N+](C)(CCCCCCCCCCCCCCCC)CC2)CC1`: the growth in [1] was 26.8%; in test [2] it was 26.3%; in test [3], 67.2%; in test [4] it was 50%; in [5], 124%; in test [6], -18.9% (active). The growth is 59.7% in test [7], 88.2% in [8] and 96.3% in test [9].
Take `CC(Oc1ccc(C(=O)O)cc1C(F)(F)F)c1ccc(Oc2ccccc2)cn1` (stereo unspecified): the growth in test [1] was 71.7%; in [2] it was 99.9%; in test [3], 96.6%; in test [4] it was 102%; in test [5], 124%; in test [6], 98.4%. Also, the growth in test [7] was 104%; in test [8], 99.6%; in [9] it was 75.2%.
Take `O=[N+]([O-])c1ccc(NC(=S)N/N=C/c2cc3ccccc3n3nnnc23)cc1`: the growth was 4.33% (active) in test [1]; 47.7% in test [2]; 71.2% in test [3]; 79.6% in test [4]; 73.7% in test [5]; 54.5% in test [6]. Besides, the growth in [7] was 14.3%; in test [8], 67%; in test [9], 51.7%.
With `O=C(CCN1CCCC1)Nc1ccc2c(Nc3ccc(Br)cc3)c3ccccc3nc2c1`, the growth in test [1] is -22.6% (active); in [2], -34.9% (active); in [3] it was 5.94% (active); in test [4], 41.9%; in [10], -20.2% (active); in test [5], 57.5%. Further, the growth in [6] is -21.1% (active); in test [8] it was 58.6%; in test [9], 20.3%.
For `COc1ccc(C(=O)/C=C/c2cc3ccccc3n3nnnc23)cc1`, the growth in test [1] was 92.3%; in [2], 98.7%; in [3], 109%; in test [4], 108%; in test [5] it was 102%; in test [6] it was 109%. In addition, the growth in [7] is 113%; in test [8], 106%; in test [9], 113%.
On to `CCCCCCNC(=O)Oc1ccc(/C(=C(\C)c2ccccc2)c2ccc(OCCCN(C)C)cc2)cc1`, for which the growth in test [1] is 2.09% (active); in [2] it was 81.6%; in test [3], 86.9%; in [4], 85.5%; in test [10], 86.9%; in test [5], 95.6%. Further, the growth in [6] is 80.4%; in test [8] it was 74%; in test [9] it was 81%.
With `O=C(C[n+]1cccc2ccccc21)c1ccc(O)c(O)c1`, the growth in test [1] was 7.71% (active); in [2] it was 17.4%; in test [3], 49.2%; in test [4], 88%; in test [10] it was 55.1%; in test [5], 120%. Besides, the growth in test [6] is 48.5%; in test [8] it was 90.6%; in [9] it was 75.4%.
Turning to `Cc1ccc(NC(C(=O)c2ccccc2)c2ccccc2)cc1` (stereo unspecified), the growth is 69% in test [1]; 25.6% in [2]; 45.9% in test [3]; 78.4% in test [4]; 95.5% in test [5]; 57.6% in test [6]. For the same compound, the growth in test [7] is 29.4%; in test [8], 32.7%; in test [9] it was 92.8%.
`COc1ccccc1/C(C)=N/NC(=O)CSc1nc2ccccc2c(=O)n1Cc1ccc(S(N)(=O)=O)cc1`: the growth in test [1] was 96.1%; in test [2] it was 99.5%; in [3] it was 98.7%; in test [4] it was 97.9%; in test [10] it was 94.9%; in test [5], 115%. For the same compound, the growth was 102% in test [6], 85.4% in test [8] and 99.5% in [9].
In the case of `O=C(Nc1ccc(NC(=O)c2cc(=O)[nH]c3ccccc23)cc1)Nc1cccc(Cl)c1`, the growth in test [1] was 36.2%; in test [2] it was 96.3%; in test [3] it was 85.9%; in [4], 87.9%; in test [10], 78.8%; in test [5], 74.8%. Further, the growth in test [6] is 69%; in test [8], 93.5%; in test [9] it was 94.9%.
In the case of `N#C/C(=C\c1ccc(C(F)(F)F)cc1)c1cc2ccccc2[nH]1`, the growth in test [1] was 95.7%; in [2], 72%; in test [3], 101%; in test [4], 108%; in test [5] it was 93%; in test [6], 94.5%. Besides, the growth in [7], in test [8] and in test [9] was 104% each time.
Turning to `O=C(Nc1ccc(-c2ccc3c(c2)NC(=O)/C3=C\c2ccc[nH]2)cc1)NC1CC1`, the growth in test [1] is 34.8%; in test [2] it was 87%; in test [3], 109%; in test [4], 105%; in [5], 118%; in test [6], 96.6%. Moreover, the growth in test [7] was 107%; in test [8], 97.1%; in test [9] it was 105%.
As to `C=C1C(=O)O[C@H]2[C@H]1CC/C(CNC(=O)c1cccc3ccccc13)=C\CC[C@@]1(C)O[C@@H]21`, the growth was 16.5% in test [1]; 2.93% (active) in [2]; 43.5% in test [3]; 68.8% in test [4]; 63.2% in [10]; 110% in test [5]. Besides, the growth in [6] is 31.3%; in [8], 69.9%; in [9], 80.9%.
